Source: PubChem BioAssay AID1893 (NMMLSC, 2009)
About 120 (2%) of roughly 5,900 compounds were called active. No stated cut-off is given here; in the data, active means percent response mostly above about 71% (no sharp cut-off); inactive means mostly below about 38%. These entries were drawn from the full list.

Tested on: MEKK2 (MAP3K2) mutant PB1 domain binding MEK5, human
Assay: mutant MEKK2 PB1-MEK5 binding signal retest – biochemical, single concentration, multiplex bead flow cytometry, confirmation (AID 1893);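 further: higher means compound restores mutant binding toward wildtype level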
Conditions: Alexa488-MEK5 binding to MEKK2 mutant, at 10 µM, hits give high values

Percent response, active:
CCN(CC)CCOc1ccc2c(c1)C(=NNC(=O)c1ccccn1)c1cc(OCCN(CC)CC)ccc1-2 75%, CCN1CCN(CCNC(=O)c2ccc(/C=C3/Sc4ccccc4N(Cc4cccc(C)c4)C3=O)cc2)CC1 79%, CCCCCCCCCCOC(=O)Cn1c(COc2ccc(C)cc2)[n+](C)c2ccccc21 74%

Percent response, inactive:
CCOC(=O)N1CCN(CC(=O)n2c(C)c(C)c3ccccc32)CC1 -3%, CCOC(=O)c1cc2occc2n1CC(=O)N1CCN(C(=O)c2ccco2)CC1 -10%, Cc1ccccc1C(=O)NNC(=O)CN1C(=O)c2ccccc2C1=O -10%, O=C(CN1CCN(C(=O)c2ccco2)CC1)Nc1ccc(Cl)c(C(F)(F)F)c1 7%, O=C(NCCCN1CCCCCC1)c1ccc(N2CCCC2=O)cc1 38%, CCOC(=O)/C(C#N)=C/c1ccc(OCC(=O)Nc2ccccc2)c(OC)c1 1%, Cc1cccc(/C=N/NC(=O)CNc2cccc3ccccc23)n1 5%, COC(=O)CCc1sc(Nc2ccc(Br)cc2)nc1-c1ccc(OC)cc1 9%, c1ccc(CN2CCC(N=C3NN=C(c4ccc5c(c4)OCCO5)CS3)CC2)cc1 52%, Cc1cn(COC/C=C/c2ccccc2)c(=O)[nH]c1=O 2%, COc1cccc(NC(=S)NCCCN2CCOCC2)c1 6%, CN(C)CCCN(C(=O)c1ccc(S(=O)(=O)N2CCCc3ccccc32)cc1)c1nc2ccc(F)cc2s1 53%, CCOC(=O)c1c(NC(=O)c2ccc(S(=O)(=O)N(C)CC3CCCO3)cc2)sc2c1CC(C)(C)NC2(C)C (centres undefined) 7%, CCN(CC)CCOCCOc1ccc(Cl)c2ccccc12 22%, Cn1ccc(=Nc2ccc(NC(=O)c3ccc(N=c4ccn(C)c5ccc([N+](=O)[O-])cc45)cc3)cc2)cc1 28%, O=C(/C=C/Nc1ccccc1)c1cnc(-c2ccccc2)s1 7%, C[C@H]1CCC(=O)N([C@H](CSc2ccccc2)Cc2ccccc2)CC1 8%, Cc1cccc(CSc2nnc(C)c(=O)n2N)c1 -2%, Cn1c(=NC(=O)CSCC(=O)N2CCCCC2)sc2ccccc21 8%, COc1ccc(S(=O)(=O)N2CN(CCc3ccc(OC)c(OC)c3)c3nc4ccccc4nc32)cc1 -4%, COc1cccc(OCC(=O)NNC(=O)c2cnccn2)c1 -1%, Cc1nn(-c2ccccc2)c(NC(=O)c2cccs2)c(-c2ccc(Cl)cc2)c1=O -4%, COC(=O)c1cc(NC(=O)c2cc(C(C)(C)C)nn2Cc2cccc(C)c2)ccc1N1CCOCC1 -5%, CC(C)CC(=O)NC(=S)NCc1ccccc1 -3%, CCOc1ccc(S(=O)(=O)NCCCn2ccnc2)cc1NC(C)=O -6%, C#CCOCCOCCOCCNc1nc(N2CCN(C(=O)C([C@@H](C)CC)n3cc(C(N)COC(=O)C(F)(F)F)nn3)CC2)nc(N2CCN(C(=O)[C@H](CCCCN)n3cc(C(N)CC(C)C)nn3)CC2)n1 (some centres undefined) 52%, CCNC(=O)CSc1nc(-c2ccccc2)cs1 -1%, CCOC(=O)c1sc2nc(C)nc(SCC(N)=O)c2c1C 5%, CCN1CCN(c2ccc(S(=O)(=O)N3CCCCC3)cc2NC(=O)Cc2c(Cl)cccc2Cl)CC1 20%, O=C(O)C1CCN(c2ccc([N+](=O)[O-])cc2[N+](=O)[O-])CC1 6%, COc1cc(-c2nnc(Cn3cc(C(F)(F)F)ccc3=O)o2)cc(OC)c1OC 1%, O=C(Cc1cccc2ccccc12)Nc1ccc2oc(-c3ccccc3)nc2c1 10%, CNC(=O)/C(=C\C=C\c1ccccc1)NC(=O)c1ccc([N+](=O)[O-])cc1 7%, O=C(NCc1ccccc1Cl)NC(=O)c1csc([N+](=O)[O-])c1 1%, O=C1NCC(=O)N(Cc2ccccc2)/C1=C/c1ccccc1 -16%, CN(C)c1ccc(/C=C2\NC(=S)N(Cc3ccccc3)C2=O)cc1 -10%, CCc1ccc(-c2nn(-c3ccccc3)cc2CSC(=N)N)cc1 68%, CCN(CC)C(=O)CC(c1ccc2c(c1)OCO2)c1c(OC)cc(OC)c2c(-c3ccccc3)cc(=O)oc12 (centres undefined) -4%, COc1ccccc1CC(=O)Nc1ccc([N+](=O)[O-])cc1OC 0%, COc1ccc(C(=O)NCC(=O)N/N=C/c2ccc([N+](=O)[O-])o2)cc1OC -10%, O=C(NC1CCN(Cc2ccccc2)CC1)c1ccc(Oc2cc(Cl)cc(Cl)c2)o1 10%, CCO[C@H]1OC(C(=O)N2CCOCC2)=C[C@@H](c2ccc3c(c2)OCO3)[C@@H]1CCCO 4%, CN(C)CCCNC(=O)c1cc(C(=O)Cc2ccc(Cl)cc2)c[nH]1 3%, N=c1c2c(-c3ccccc3)c(-c3ccccc3)n(Cc3ccccc3)c2ncn1CCCO 21%, c1ccc(Nc2nc(N3CCOCC3)c3ccccc3n2)cc1 21%, CCCCOC(=O)c1ccc(N2C(=O)CC(N3CCN(C/C=C/c4ccccc4)CC3)C2=O)cc1 (centres undefined) 12%, CSCC[C@H](NC(=O)CCCn1nnc2ccccc2c1=O)C(=O)O 1%, Cc1cccc(-c2ncc(CN3CCC(CO)(CCCc4ccccc4)CC3)cn2)c1 9%, O=C(COC(=O)CNC(=O)c1ccco1)Nc1ccc(F)cc1 1%, CC1CN(C(=O)c2ccccc2NS(=O)(=O)c2cccc([N+](=O)[O-])c2)CC(C)O1 (centres undefined) 0%, CCC(C)OC(=O)C(C)Oc1ccc(-c2ccccc2)cc1 (centres undefined) 10%, COCC(C)NC(=O)COc1nncc2ccccc12 (centres undefined) -7%, Cc1c(S(=O)(=O)NCc2ccccc2)c(=O)n(C)c(=O)n1C 2%, Cc1ccc(N(CCC(=O)O)S(=O)(=O)c2cccc(C(F)(F)F)c2)cc1 1%, Cn1c2ccccc2c(=O)c2c(=O)n(Cc3ccco3)c(COc3ccccc3)nc21 -6%, FC(F)(F)c1nc(-c2ccccc2)ncc1-c1nnnn1-c1ccccc1 -6%, CC(C)(C)NC(=O)c1cccc(NC(=O)Cc2ccc(Br)cc2)c1 1%, Cc1noc(C)c1S(=O)(=O)N(C)Cc1ccccc1 5%, O=C(O)CC(Cc1ccccc1)C(=O)Nc1ccc([N+](=O)[O-])cc1 (centres undefined) -3%, Cc1cccc(OCCNC(=O)CSc2ccc(C(F)(F)F)cc2[N+](=O)[O-])c1 2%, Cc1ccc(S(=O)(=O)/N=S(\C)C(C)C)cc1 (centres undefined) -3%, CCCn1c(=N)n(CC(=O)c2ccc(Cl)c(Cl)c2)c2ccccc21 33%, O=C(O)/C(=C/c1cccnc1)NC(=O)c1ccccc1 1%, O=C(NCCC1=CCCCC1)c1ccc(Cl)c([N+](=O)[O-])c1 5%, COc1ccc(CCNC(=O)CSc2nnc3ccc(-c4ccncc4)nn23)cc1 6%, O=C(O)/C=C\C(=O)Nc1ccc(OCc2ccccc2)cc1 -4%, Cc1ccc2c(c1)C1CN(C)CCC1N2S(=O)(=O)c1ccc(Oc2ccc([N+](=O)[O-])cc2)cc1 (centres undefined) 61%, Cc1ccc(C)c(CN2CCC(CNC(=O)Nc3ccc(C)c(F)c3)CC2)c1 20%, CCOc1ccc(C(c2c(C)[nH][nH]c2=O)c2c(C)[nH][nH]c2=O)cc1OCC -3%, COC(=O)C1=NN(c2ccccc2)C2C(=O)N(c3ccccc3OC)C(=O)C12 (centres undefined) -1%, CC(=O)N1CCN(S(=O)(=O)c2ccc(C)c([N+](=O)[O-])c2)C1C(C)C (centres undefined) -1%, COc1ccc(C2CC(=O)Nc3cc(C)c(C)cc32)c(OC)c1OC (centres undefined) 4%, CCCCNC(=O)N1CCCC(N(C)CCc2ccc(OC)c(OC)c2)C1 (centres undefined) -2%, CC(C)CC(=O)NC(=S)Nc1cc(C(=O)O)ccc1Cl -1%, C=CCn1c(P(C)(=O)O)nc2ccccc21 -4%, COc1cccc(/C=N\NC(=O)C2=NNC(=O)C2C)c1O (centres undefined) 1%, CCOC(=O)c1c(-c2ccccc2)csc1NC(=S)NC(=O)c1ccccc1 0%, CCOc1ccc(S(=O)(=O)N(CC(=O)O)c2ccccc2)cc1 1%, Cc1no[n+]([O-])c1COc1ccccc1/C=C1\NC(=S)NC1=O -5%, Cc1nc2cc(S(=O)(=O)C(F)(F)F)ccc2s1 -1%, O=C(CSc1ccc(-c2ccc(F)cc2)nn1)Nc1ccc2c(c1)OCCO2 4%, CCOC(=O)CN(C)S(=O)(=O)c1ccc(-c2cc(C(=O)OC)sc2C(F)(F)F)cc1 -3%, N=C1/C(=C/c2cccn2-c2cccc([N+](=O)[O-])c2)C(=O)N=C2SC=CN12 -6%, COc1cccc(Nc2ncccc2C(=O)O)c1 -5%, CCc1ccc2nc(Nc3ncc(C(C)=O)c(C)n3)nc(C)c2c1 0%, C/C(=N\NC(=O)CNC(=O)C(c1ccccc1)c1ccccc1)c1ccc(C)cc1 7%, O=C(CC1SCCNC1=O)Nc1ccc(Cl)c(Cl)c1 (centres undefined) 4%, COc1ccccc1NC(=S)N1CCN(c2ccc(F)cc2)CC1 -8%, N/C(=N\OS(=O)(=O)c1cccc([N+](=O)[O-])c1)c1ccncc1 3%, Cc1ccc(C(=O)N/C(=C/c2ccco2)C(=O)NCCc2c[nH]c3ccccc23)cc1C -4%, COc1ccc(SC[C@H](Cc2ccccc2)N2CCN(CCc3ccccc3)CCC2=O)cc1 16%
